Reference: PubChem BioAssay AID652048 (National Center for Advancing Translational Sciences (NCATS), 2013)
Among all 410,000 compounds or so, about 2,400 (0.59%) were called active. Many of the other results were omitted from the sample, so actives are more common in it than they were. Values without a mark were called inactive. No stated cut-off is given here; in the data, active means max activation above about 30%; inactive means the rest.

target: D(3) dopamine receptor (Homo sapiens) (UniProt P35462); assay: qHTS of D3 Dopamine Receptor Agonist: qHTS; settings: D3R DiscoveRx beta-arrestin cells, luminescence, 90 min; hits give high values; further: 0% is about no effect
Method in brief: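 Agonist-mode cell screen: cells plated at 1500/well and incubated overnight at 37 °C, then exposed to library compounds for 90 min at 37 °C. Detection reagent was added for 30–60 min at room temperature, and luminescence was read.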

D(3) dopamine receptor (Homo sapiens), sequence (P35462 whole entry, looked up): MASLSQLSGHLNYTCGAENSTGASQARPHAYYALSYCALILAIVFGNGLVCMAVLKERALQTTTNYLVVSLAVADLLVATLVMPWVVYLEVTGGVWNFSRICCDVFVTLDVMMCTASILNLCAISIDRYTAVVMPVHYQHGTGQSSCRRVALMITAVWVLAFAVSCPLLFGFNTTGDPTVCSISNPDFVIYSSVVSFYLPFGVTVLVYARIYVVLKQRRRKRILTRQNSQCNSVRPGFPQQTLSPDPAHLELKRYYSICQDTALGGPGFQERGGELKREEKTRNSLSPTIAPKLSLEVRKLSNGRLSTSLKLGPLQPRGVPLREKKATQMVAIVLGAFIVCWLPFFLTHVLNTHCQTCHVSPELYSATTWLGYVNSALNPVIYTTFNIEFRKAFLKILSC

**Q.** `O=S(O)CNc1ccc(S(=O)(=O)c2ccc(NCS(=O)O)cc2)cc1` was tested. Which max activation did it give?
**A.** -10.5%

**Q.** How did the max activation turn out when `Cc1cccc(NC(=O)N2CCC(CN3CCc4ccccc4C3)CC2)c1C` was run?
**A.** -18.9%

**Q.** Which max activation does the source give for `CC(C)(C)OC(=O)N1CCN(C(=O)c2[nH]c(C(F)(F)F)nc2-c2ccccc2)CC1` here?
**A.** -1.11%

**Q.** `Cc1ccc(CNC(=O)[C@@H](NC(=O)Cc2ccccc2)C(C)C)cc1` was tested. Which max activation did it give?
**A.** -1.46%

**Q.** With `O=C(Nc1ccon1)c1nc[nH]c1C(=O)NCc1ccccc1` as the compound, how does the max activation read?
**A.** 12.3%

**Q.** With `CCc1ccc(-n2c(=S)sc3c(=O)n(-c4ccccc4OC)c(=S)[nH]c32)cc1` as the compound, how does the max activation read?
**A.** 0.277%

**Q.** With `CCCCNc1c(-c2cccc(Sc3ccc(OC)cc3)c2)nc2ccccn12` as the compound, how does the max activation read?
**A.** 13.9%

**Q.** `COc1ccccc1N1CCN(c2ncnc3sc(C)c(-c4ccccc4)c23)CC1` was tested. Which max activation did it give?
**A.** 50.8% (active)

**Q.** For `CCc1ccc(S(=O)(=O)n2ccnc2)cc1`, which max activation is on record?
**A.** 8.12%

**Q.** `COc1cccc(CNC(=O)CCc2nc(-c3ccc(C)cc3)no2)c1` was tested. Which max activation did it give?
**A.** -0.491%

**Q.** How did the max activation turn out when `COc1cccc(C2=CC(=O)C[C@H](c3ccc(OC)c(OC)c3)C2)c1` was run?
**A.** -0.655%

**Q.** For `Cc1ccnc(SCCn2c(Br)nc3c2c(=O)[nH]c(=O)n3C)n1`, which max activation is on record?
**A.** 5.98%

**Q.** With `Cn1c(=O)[nH]c(=O)c2c1nc(Br)n2CCCCSc1nc2ccccc2o1` as the compound, how does the max activation read?
**A.** 40.9% (active)

**Q.** With `CCc1ccc(S(=O)(=O)c2nnn3c2nc(N2CCN(CC)CC2)c2sccc23)cc1` as the compound, how does the max activation read?
**A.** 5.12%

**Q.** `CC1(C)S[C@@H]2[C@H](NC(=O)COc3ccccc3)C(=O)N2C1C(=O)OCc1ccccc1` (stereo partly drawn) was tested. Which max activation did it give?
**A.** -3.7%

**Q.** Which max activation does the source give for `CCC(=O)N1CCc2cc(S(=O)(=O)NC(C(=O)Nc3ccc(C(C)=O)cc3)C(C)C)ccc21` (stereo not drawn) here?
**A.** -16.2%

**Q.** `O=C1CCN(CCc2ccccc2)CCN1CCOc1ccccc1` was tested. Which max activation did it give?
**A.** -27.1%

**Q.** Which max activation does the source give for `COc1ccc(N)cc1NC(=O)CN1CCOCC1` here?
**A.** 3.16%

**Q.** With `O=C1CC(c2nnc(Cc3ccc(Cl)cc3)o2)CN1c1ccccc1` (stereo not drawn) as the compound, how does the max activation read?
**A.** 10.5%

**Q.** How did the max activation turn out when `COc1ccc(OC)c(-n2nnc(-c3nc(-c4cc(OC)c(OC)c(OC)c4)no3)c2C)c1` was run?
**A.** 31.2% (active)

**Q.** Which max activation does the source give for `COc1c(C)cc(C(=O)C2CCCN(S(=O)(=O)c3c(C)noc3C)C2)cc1C` (stereo not drawn) here?
**A.** 32.6% (active)

**Q.** For `CCc1cccc(-n2nnc(-c3nsc(NC(=O)c4ccc(C)cc4)n3)c2C)c1`, which max activation is on record?
**A.** -11.9%

**Q.** How did the max activation turn out when `O=S(=O)(c1ccc2nc(NCc3ccccc3Cl)ccc2c1)N1CCCCC1` was run?
**A.** -23.2%
